Experimental data from PubChem BioAssay (Tox21).
Records with an inconclusive call do not appear. Activity calls are given as the source filed them. Unless noted, calls come from the whole dose curve; as a rule, active = well fitted curve in the direction sought with a large enough effect in the repeat runs; inconclusive = weak or mixed curves; inactive = no such curve, though single readings can be large; an effect the other way counts as inactive or inconclusive.

Assays:
[1] = qHTS assay to identify small molecule antagonists of the androgen receptor (AR) signaling pathway using the MDA cell line in the presence of 0.5 nM R1881 - cell viability counter screen (AID 1259242); note: nearly all actives have a fitted effect of over 45% in size
Outline: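 Counter screen for cytotoxicity run in the same wells as the AR antagonist reporter screen: MDA-kb2 cells were treated 16 hr with test compounds and 0.5 nM R1881, then live-cell protease activity was measured by fluorescence.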

[2] = qHTS assay to identify small molecule HDAC inhibitors (AID 1259364); note: top concentration of the series differs between compounds; nearly all actives have a fitted effect of over 45% in size
Outline: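 Luminescence from a cell-permeant luminogenic class I/II HDAC substrate reports endogenous deacetylase activity in intact HCT-116 cells treated with compounds for 2 h.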

[3] = qHTS assay to identify small molecule HDAC inhibitors - cell viability counter screen (AID 1259365); note: series mostly up to about 92 µM; nearly all actives have a fitted effect of over 50% in size
Outline: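 To flag cytotoxic hits, 1,500 wild-type HCT-116 cells per well, plated the day before, receive test compounds for 2hr at 37 C before CellTiter-Glo reagent and a luminescence read.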

[4] = qHTS assay to identify small molecule agonists of the sonic hedgehog signaling (Shh) pathway - cell viability counter screen (AID 1259366); note: nearly all actives have a fitted effect of over 50% in size
Outline: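 Fluorescence from CellTiter-Fluor reports live cells in this counter screen. NIH/3T3-derived Gli1-Luc reporter cells receive test compounds for 24hr at 37C; reagent goes in at 23hr.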

[5] = qHTS assay to identify small molecule antagonists of the sonic hedgehog signaling (Shh) pathway - cell viability counter screen (AID 1259367); note: nearly all actives have a fitted effect of over 55% in size
Outline: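 Using CellTiter-Fluor, viability of Gli1-Luc reporter 3T3 cells is read by fluorescence in the wells used for the Shh luciferase assay. Treatment lasts 23 hr with conditioned medium, then reagent 1 hr at 37C.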

[6] = qHTS assay to identify small molecule agonists of the sonic hedgehog signaling (Shh) pathway (AID 1259368; calls by dose curve;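 note: NIH/3T3-derived 3T3Gli1-Luc cells carrying a stable Gli1-driven firefly luciferase reporter; series mostly up to about 92 µM; nearly all actives have a fitted effect of over 15% in size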)
Outline: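 3T3Gli1-Luc (NIH/3T3 clone, stable Gli1-Luc); 4 hr pre-incubation, then cpd in DMSO 24 hr, 37 C/5% CO2; luciferase reagent 30 min RT; luminescence.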

[7] = qHTS assay to identify small molecule antagonists of the sonic hedgehog signaling (Shh) pathway (AID 1259369; calls by dose curve; note: nearly all actives have a fitted effect of over 45% in size)
Outline: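 3T3Gli1-Luc, conditioned-medium-stimulated, 24hr cpd, 37C/5% CO2; Gli1-driven firefly Luc luminescence after 30min RT with luciferase reagent. Cells plated 4hr before cpd.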

[8] = qHTS assay to identify small molecule agonists of the androgen receptor (AR) signaling pathway in the presence of an antagonist - cell viability counter screen (AID 1259379);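 note: MDA-kb2 human breast cancer cells carrying an MMTV luciferase reporter; series mostly up to about 92 µM; nearly all actives have a fitted effect of over 25% in size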
Outline: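 Cells: MDA-kb2 (MMTV-luc, AR and GR elements), 3,000/well, 5 hr settle. Added: nilutamide 3.0uM final, then compounds (15 conc.). Incubation: 16 hr, 37C, no CO2. Read-out: CellTiter-Fluor, 1 hr, fluorescence.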

[9] = qHTS assay to identify small molecule agonists of the estrogen receptor beta (ER-beta) signaling pathway - cell viability counter screen (AID 1259380); note: nearly all actives have a fitted effect of over 30% in size
Outline: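 HEK293T ER-beta-UAS-bla; 2% CS-FBS; 6 hr pre-plate, 16 hr cpd at 37C/5% CO2; LiveBLAzer read first, then CellTiter-Glo 30 min RT, luminescence.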

[10] = qHTS assay to identify small molecule antagonists of the estrogen receptor beta (ER-beta) signaling pathway - cell viability counter screen (AID 1259382);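 note: HEK293T cells carrying ER-beta-UAS-bla reporter stimulated with estradiol; series mostly up to about 92 µM; nearly all actives have a fitted effect of over 55% in size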
Outline: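 Cells: ER-beta-UAS-bla HEK293T, 2,000/well, 2% CS-FBS, 6 hr settle. Cpd + E2 (1nM final), 16 hr, 37C/5% CO2. Bla FRET substrate 2 hr RT, then CellTiter-Glo 30 min RT, luminescence.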

[11] = target: Thyrotropin receptor (Homo sapiens) (UniProt P16473); test: qHTS assay to identify small molecule antagonists of the thyroid stimulating hormone receptor (TSHR) signaling pathway (AID 1259385; calls by dose curve; note: nearly all actives have a fitted effect of over 20% in size)
Chain of Thyrotropin receptor (Homo sapiens) (P16473 whole entry, looked up): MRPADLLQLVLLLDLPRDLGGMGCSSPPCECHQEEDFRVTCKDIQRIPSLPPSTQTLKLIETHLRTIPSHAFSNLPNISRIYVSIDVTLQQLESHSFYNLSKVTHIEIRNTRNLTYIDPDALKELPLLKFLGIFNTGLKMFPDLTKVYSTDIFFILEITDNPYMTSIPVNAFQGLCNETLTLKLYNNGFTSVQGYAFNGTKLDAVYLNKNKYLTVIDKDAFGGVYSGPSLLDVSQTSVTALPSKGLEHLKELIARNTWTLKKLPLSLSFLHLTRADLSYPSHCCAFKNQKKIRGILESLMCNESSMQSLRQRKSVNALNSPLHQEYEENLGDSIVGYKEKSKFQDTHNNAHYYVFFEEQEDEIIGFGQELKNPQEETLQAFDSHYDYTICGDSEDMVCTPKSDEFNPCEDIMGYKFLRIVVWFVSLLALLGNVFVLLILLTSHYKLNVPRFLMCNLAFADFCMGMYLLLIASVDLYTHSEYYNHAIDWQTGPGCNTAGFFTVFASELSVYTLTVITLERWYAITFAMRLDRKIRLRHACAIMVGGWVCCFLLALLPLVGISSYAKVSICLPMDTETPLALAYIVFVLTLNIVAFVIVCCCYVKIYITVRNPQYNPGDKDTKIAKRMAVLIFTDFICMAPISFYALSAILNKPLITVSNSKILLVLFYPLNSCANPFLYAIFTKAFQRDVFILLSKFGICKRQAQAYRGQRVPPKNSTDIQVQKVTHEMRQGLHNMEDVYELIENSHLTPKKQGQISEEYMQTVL
Outline: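 Antagonist mode: compound-treated TSHR-expressing HEK293 cells were stimulated with 1.5 ng/mL TSH (final) in presence of Ro20-1724 for 30 min at RT. HTRF cAMP detection after 1 h; each compound tested at 15 concentrations, triplicate.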

[12] = qHTS assay to identify small molecule agonists of the estrogen receptor alpha (ER-alpha) signaling pathway in the presence of an antagonist - cell viability counter screen (AID 1259386);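 note: series mostly up to about 92 µM; cells exposed to compounds for 22 h at 37 °C before the viability read; nearly all actives have a fitted effect of over 30% in size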
Outline: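 VM7Luc4E2, stripped-serum pre-culture 5 d; 24hr plating; +ICI-182,780 10.0nM final; cpds 15 conc, 22hr, 37C/5% CO2; CellTiter-Fluor added at 21hr, fluorescence 1hr later.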

[13] = qHTS assay to identify small molecule agonists or antagonists of the thyroid stimulating hormone receptor (TSHR) signaling pathway - wild type cell line counter screen (AID 1259384; calls by dose curve)
Outline: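 Counter screen in untransfected Hek293: compounds (15-point titration, triplicate) plus phosphodiesterase inhibitor Ro20-1724 added after 18 h plating; 30 min RT. Intracellular cAMP via competitive d2/cryptate immunoassay, 1 h incubation.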

[14] = target: Estrogen receptor (Homo sapiens) (UniProt P03372); test: qHTS assay to identify small molecule agonists of the estrogen receptor alpha (ER-alpha) signaling pathway in the presence of an antagonist (AID 1259383; calls by dose curve; note: top concentration of the series differs between compounds; nearly all actives have a fitted effect of over 15% in size)
Chain of Estrogen receptor (Homo sapiens) (P03372 whole entry, looked up): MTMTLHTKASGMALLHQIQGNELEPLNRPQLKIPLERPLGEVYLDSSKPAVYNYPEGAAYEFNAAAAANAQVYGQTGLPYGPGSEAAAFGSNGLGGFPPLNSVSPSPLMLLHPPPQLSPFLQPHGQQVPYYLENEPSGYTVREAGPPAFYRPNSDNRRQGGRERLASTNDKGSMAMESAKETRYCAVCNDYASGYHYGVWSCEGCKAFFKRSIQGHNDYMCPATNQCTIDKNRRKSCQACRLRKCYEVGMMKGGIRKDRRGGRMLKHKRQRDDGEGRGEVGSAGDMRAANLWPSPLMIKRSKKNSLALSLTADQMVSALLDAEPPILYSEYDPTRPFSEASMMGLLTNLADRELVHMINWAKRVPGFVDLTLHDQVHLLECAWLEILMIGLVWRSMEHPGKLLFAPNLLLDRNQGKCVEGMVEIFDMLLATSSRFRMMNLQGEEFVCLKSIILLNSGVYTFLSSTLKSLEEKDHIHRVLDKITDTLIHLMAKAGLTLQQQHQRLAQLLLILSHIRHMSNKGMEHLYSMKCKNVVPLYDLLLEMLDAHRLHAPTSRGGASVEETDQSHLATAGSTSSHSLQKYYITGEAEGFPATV
Outline: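 VM7Luc4E2, endog. ER-alpha + 4×ERE-luc; charcoal-stripped FBS, phenol red-free, 5 d; 24hr plating; +10.0nM ICI-182,780 (final); cpds 15 conc, 22hr, 37C/5% CO2; ONE-Glo luminescence.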

[15] = target: Estrogen receptor beta (Homo sapiens) (UniProt Q92731); test: qHTS assay to identify small molecule agonists of the estrogen receptor beta (ER-beta) signaling pathway (AID 1259377; active = well fitted activation curve with a large enough effect in the signal ratio in the repeat runs, not every such curve was filed as active; the % refers to the signal ratio)
Chain of Estrogen receptor beta (Homo sapiens) (Q92731 whole entry, looked up): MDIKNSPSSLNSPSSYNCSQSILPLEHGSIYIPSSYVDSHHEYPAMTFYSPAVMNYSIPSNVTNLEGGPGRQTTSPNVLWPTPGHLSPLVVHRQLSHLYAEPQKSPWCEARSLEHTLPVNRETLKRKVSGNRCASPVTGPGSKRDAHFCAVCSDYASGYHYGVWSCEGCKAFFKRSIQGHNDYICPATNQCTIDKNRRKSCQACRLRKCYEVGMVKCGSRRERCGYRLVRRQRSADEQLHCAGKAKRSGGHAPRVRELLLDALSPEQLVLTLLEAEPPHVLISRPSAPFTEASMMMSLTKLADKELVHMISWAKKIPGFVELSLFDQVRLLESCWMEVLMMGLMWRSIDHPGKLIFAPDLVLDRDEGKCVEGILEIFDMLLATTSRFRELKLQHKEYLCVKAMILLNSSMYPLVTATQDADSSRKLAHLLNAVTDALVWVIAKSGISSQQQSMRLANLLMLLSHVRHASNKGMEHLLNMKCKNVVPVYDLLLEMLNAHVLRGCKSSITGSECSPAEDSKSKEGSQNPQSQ
Outline: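 Screening used GripTite ER-beta-UAS-bla cells held in 2% charcoal-stripped FBS medium. After overnight (16 hr) compound incubation at 37C, beta-lactamase activity was detected with a FRET substrate by fluorescence.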

[16] = target: Estrogen receptor beta (Homo sapiens) (UniProt Q92731); test: qHTS assay to identify small molecule antagonists of the estrogen receptor beta (ER-beta) signaling pathway (AID 1259378; active = well fitted inhibition curve with a large enough effect in the signal ratio in the repeat runs, not every such curve was filed as active; the % refers to the signal ratio)
Outline: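 Antagonist mode: compounds added to beta-lactamase reporter HEK293T ER-beta-UAS cells stimulated with E2 (1nM final), 16 hr at 37C. LiveBLAzer B/G FRET substrate, 2 hours room temperature, fluorescence read-out.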

[17] = qHTS assay to identify small molecule phospholipidosis (PLD) inducers (AID 1259344; active = well fitted curve in the direction sought with a large enough effect; an effect the other way counts as inactive or inconclusive)
Outline: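 Fluorescent phospholipid staining (LipidTOX Red) measured by automated microscopy in fixed HepG2 cells after 24 h treatment; nuclei counterstained with Hoechst 33342; amiodarone as reference inducer.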

Measured: Potency

CCCCNCCCC
inactive: [1] | [2] | [3] | [4] | [5] | [6] | [7] | [8] | [9] | [10] | [11] | [12]

Cc1ccc(C(C)C)cc1O
inactive: [1] | [2] | [3] | [4] | [5] | [6] | [7] | [8] | [9] | [10] | [13] | [12]

C1CCOC1
inactive: [1] | [2] | [3] | [4] | [5] | [6] | [7] | [8] | [9] | [10] | [11] | [12]

CC(=O)OC1C2(C)CCC(C2)C1(C)C (stereo not drawn)
inactive: [1] | [2] | [3] | [4] | [5] | [6] | [7] | [8] | [9] | [10] | [14] | [13] | [11] | [12]

OCCN1CCN(CCO)CC1
inactive: [1] | [2] | [3] | [4] | [5] | [6] | [7] | [8] | [9] | [10] | [13] | [12]

O=C1Nc2ccc([N+](=O)[O-])cc2C1=O
inactive: [1] | [2] | [3] | [4] | [5] | [6] | [7] | [15] | [16] | [10] | [11]

CN(CC1(C)CCCO1)S(=O)(=O)c1ccc(Cl)c(S(N)(=O)=O)c1 (stereo not drawn)
inactive: [1] | [2] | [3] | [4] | [5] | [6] | [7] | [15] | [8] | [9] | [10] | [11] | [12]

CCN1CC(CCN2CCOCC2)C(c2ccccc2)(c2ccccc2)C1=O (stereo not drawn)
inactive: [1] | [17] | [2] | [3] | [6] | [15] | [16] | [8] | [9] | [10] | [13] | [11]

Cc1c(N)cccc1N
inactive: [1] | [2] | [3] | [4] | [5] | [6] | [7] | [15] | [16] | [8] | [9] | [10] | [13] | [11] | [12]

CC(C)=CCC[C@](C)(O)[C@@H]1CC=C(C)CC1
inactive: [1] | [2] | [3] | [4] | [5] | [6] | [7] | [15] | [16] | [8] | [9] | [10] | [13] | [11] | [12]
